This is an account of results in PubChem BioAssay (NCI).

This is part of a sample that, as a whole, favours compounds with a hit. Of some 83,000 tested, about 20% had one in any assay.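 Treatment: one concentration, 48 hours, 96-well format. Scoring: percent growth, with anything below 10 considered active.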 Activity calls are given as the source filed them.

In the assay the test system is MDA-MB-468 breast. As to the kind of experiment: NCI-60 one-dose screen, 48 h (100 = growth as untreated, 0 = no growth, -100 = all killed). The following applies: 10 µM unless noted.
For the compound `COc1cc(CNC(=O)Cc2ccccc2)ccc1OCc1cn(-c2ccc(F)cc2)nn1`, the growth is 99.8% (inactive).
The same measure for `C=C1C(=O)O[C@H]2[C@H]1CC/C(COC(=O)CCSCCC(=O)OC/C1=C/CC[C@@]3(C)O[C@H]3[C@H]3OC(=O)C(=C)[C@@H]3CC1)=C\CC[C@@]1(C)O[C@@H]21`: -23.6% (active); for `C#C[C@]1(O)CC[C@H]2[C@@H]3CC[C@H]4CC(F)(F)CC[C@]4(C)[C@H]3CC[C@@]21C`: 88.2% (inactive); for `COc1cc2nc(Nc3cccc(NC(C)=O)c3)nc(N)c2cc1OC`: 88.8% (inactive).
The same measure for `CC(=O)Oc1cc2cnc3c4cc(OC(C)=O)c(OC(C)=O)cc4ccc3c2cc1OC(C)=O`: -7.77% (active); for `O=C(CCc1nnc2sc(-c3ccc(Cl)cc3Cl)nn12)c1nc2ccccc2[nH]1`: -56.2% (active).
With `CSc1nc(N)c(CNC(C)c2ccccc2)c(=O)n1C` (configuration not stated), the growth was 97.4% (inactive).
On to `Cc1cc(Nc2nc(-c3ccncc3)nc3ccccc23)n[nH]1`, for which the growth was 84.2% (inactive).
As to `CC(=O)NCC1c2c(n(C)c3c(Cl)c(Cl)ccc23)C(=O)NC1(C)C` (configuration not stated), the growth is 109% (inactive).
For `COc1ccc2c(c1)OC13Oc4cc(OC)ccc4C=C1CCCC3=C2`, the growth was 56.3% (inactive).
On to `CCOC(=O)C(C)(CSSCC(C)(NC(=O)c1ccc2ccccc2c1)C(=O)OCC)NC(=O)c1ccc2ccccc2c1` (configuration not stated), for which the growth is 109% (inactive).
`CC[C@@H]1NC(=O)[C@H]([C@H](O)[C@H](C)C/C=C/c2ccc(CN3C(=O)CCCC3=O)cc2)N(C)C(=O)[C@H](C(C)C)N(C)C(=O)[C@H](CC(C)C)N(C)C(=O)[C@H](CC(C)C)N(C)C(=O)[C@@H](C)NC(=O)[C@H](C)NC(=O)[C@H](CC(C)C)N(C)C(=O)[C@H](C(C)C)NC(=O)[C@H](CC(C)C)N(C)C(=O)CN(C)C1=O`: the growth is 13.4% (inactive).
